According to PubChem BioAssay (NCATS):
Inconclusive results are not listed. Activity calls are given as the source filed them. Calls follow the shape of the dose curve; as a rule, active = well fitted curve in the direction sought with a large enough effect; inconclusive = small, poorly fitted or top-dose-only effect, or another doubt; inactive = no such curve, though single readings can be large; an effect the other way counts as inactive or inconclusive.

What was measured:
[1] = qHTS of pediatric cancer cell lines to identify multiple opportunities for drug repurposing: Primary screen for DAOY cells (AID 1347090); also: series mostly up to about 46 µM; nearly all actives have a fitted effect of over 55% in size
Outline: (§1)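 Cell viability, CellTiter-Glo luminescence; 500-1,000 cells/well, 8- or 11-point titration, 48 h compound exposure at 37 degrees C, 5% CO2. Controls: DMSO neutral, bortezomib 2.3 µM final as positive.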

[2] = qHTS of pediatric cancer cell lines to identify multiple opportunities for drug repurposing: Primary screen for SJ-GBM2 cells (AID 1347091)
Outline: as §1

[3] = qHTS of pediatric cancer cell lines to identify multiple opportunities for drug repurposing: Primary screen for A673 cells (AID 1347092); also: nearly all actives have a fitted effect of over 45% in size
Outline: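 48 h compound exposure, A673, 500-1,000 cells/well, 37 degrees C/5% CO2. MIPE: 11-point, 0.78 nM-46 µM; NPC: 8-point, 0.59 nM-46 µM (final). Readout CellTiter-Glo luminescence after 15 min RT.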

[4] = qHTS of pediatric cancer cell lines to identify multiple opportunities for drug repurposing: Primary screen for SK-N-MC cells (AID 1347093); also: series mostly up to about 46 µM
Outline: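 Metabolically active cells were quantified by ATP-dependent luminescence (CellTiter-Glo, 15 min at room temperature) following 48 h treatment. Cells had been plated at 500-1,000 per well and settled for 5 h beforehand.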

[5] = qHTS of pediatric cancer cell lines to identify multiple opportunities for drug repurposing: Primary screen for BT-37 cells (AID 1347094); also: series mostly up to about 57 µM
Outline: (§2)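 Readout: CellTiter-Glo luminescence, 48 h treatment. Controls DMSO (neutral) and bortezomib 2.3 µM final (positive). Potency and efficacy taken from primary-screen concentration-response curves.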

[6] = qHTS of pediatric cancer cell lines to identify multiple opportunities for drug repurposing: Primary screen for NB-EBc1 cells (AID 1347095)
Outline: as §2

[7] = qHTS of pediatric cancer cell lines to identify multiple opportunities for drug repurposing: Primary screen for Saos-2 cells (AID 1347097); also: nearly all actives have a fitted effect of over 40% in size
Outline: as §2

[8] = qHTS of pediatric cancer cell lines to identify multiple opportunities for drug repurposing: Primary screen for SK-N-SH cells (AID 1347098); also: nearly all actives have a fitted effect of over 65% in size
Outline: (§3)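 Cells (500-1,000/well) rested 5 h, then received compounds for 48 h; metabolically active cells were measured by CellTiter-Glo luminescence. Final concentrations spanned up to 46 µM (MIPE, 11-point) or 0.59 nM-46 µM (NPC, 8-point) in primary screens, 11-point in follow-ups.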

[9] = qHTS of pediatric cancer cell lines to identify multiple opportunities for drug repurposing: Primary screen for NB1643 cells (AID 1347099); also: nearly all actives have a fitted effect of over 50% in size
Outline: as §2

[10] = qHTS of pediatric cancer cell lines to identify multiple opportunities for drug repurposing: Primary screen for U-2 OS cells (AID 1347096); also: nearly all actives have a fitted effect of over 50% in size
Outline: as §3

Measured: Potency

O=C(Nc1ccc(Cl)c(Cl)c1)C1CC1
not listed: [10]
inactive: all other assays above

Cc1c(C(C)C)c(=O)n(-c2ccccc2)n1C
inactive: all assays above

CC(C)(Oc1ccc(Cl)cc1)C(=O)O
inactive: all assays above

NC(CO)(CO)CO
not listed: [6]
inactive: all other assays above

CC1(C)O[C@@H]2C[C@H]3[C@@H]4CCC5=CC(=O)CC[C@]5(C)[C@@]4(F)[C@@H](O)C[C@]3(C)[C@]2(C(=O)CCl)O1
not listed: [10]
inactive: all other assays above

CN1CCN(C(c2ccccc2)c2ccccc2)CC1
not listed: [8]
inactive: all other assays above

Cc1cc2c(cc1CC(=O)c1sccc1S(=O)(=O)Nc1onc(C)c1Cl)OCO2
not listed: [6]
inactive: all other assays above

COc1c2occc2c(OC)c2c(=O)cc(C)oc12
not listed: [10]
inactive: all other assays above

COc1cc(-c2ccc(=O)[nH]n2)ccc1OC(F)F
not listed: [7] | [8]
inactive: all other assays above

c1ccc(OCc2ccc(CCCN3CCOCC3)cc2)cc1
not listed: [10]
inactive: all other assays above

CN(C)CCOc1ccccc1Cc1ccccc1
not listed: [8]
inactive: all other assays above

NC(=O)c1cc[n+](CC2=C(C(=O)[O-])N3C(=O)[C@@H](NC(=O)Cc4cccs4)[C@H]3SC2)cc1
not listed: [10]
inactive: all other assays above

CCC(=O)c1c(O)cc(O)cc1O
not listed: [6]
inactive: all other assays above

COc1cc2c(cc1OC)[C@@H]1CC(=O)[C@@H](CC(C)C)CN1CC2
not listed: [6]
inactive: all other assays above

CN=C(NC#N)Nc1ccc(C2=NNC(=O)CC2C)cc1 (stereo not drawn)
inactive: all assays above

O=c1[nH]c(=O)n([C@H]2CCCO2)cc1F
not listed: [6] | [9]
inactive: all other assays above

CC[N+](CC)(CCNC(=O)C(=O)NCC[N+](CC)(CC)Cc1ccccc1Cl)Cc1ccccc1Cl
not listed: [6]
inactive: all other assays above

COc1cc(OC)cc(OC)c1
not listed: [6]
inactive: all other assays above

CC1(C)O[C@@H]2C[C@H]3[C@@H]4C[C@H](F)C5=CC(=O)C=C[C@]5(C)[C@H]4[C@@H](O)C[C@]3(C)[C@]2(C(=O)CO)O1
not listed: [7]
inactive: all other assays above

Cc1cc(O)c(C(C)C)cc1Cl
not listed: [7] | [10]
inactive: all other assays above

O=C(O)CCCCC(=O)O
not listed: [6]
inactive: all other assays above

C#C[C@]1(O)CC[C@H]2[C@@H]3CCC4=CC(=O)CC[C@@H]4[C@H]3CC[C@@]21C
not listed: [6]
inactive: all other assays above
